Test results published in the supplement of paper PMC12494721.
Counter-ions that a name gives are not always drawn.

How the values were obtained:
Conditions in all cases: incubation time: 27 h, anaerobic, 37 °C;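 for the amine columns active = adjusted P below 0.05 in both replicates with a change the same way and a mean fold change under 0.8 or over 1.25; inactive = the rest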
[1] = tested on: Clostridium sporogenes DSM 1664; experiment: growth (OD595) fold change vs plate DMSO controls (fold change (ratio)); higher = more growth
Procedure, shortened: (§1)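 The measure reported is growth, taken as fold change against the median of DMSO controls on the same plate. Anaerobic mGAM cultures in 96-well plates (27 h, 37 °C) were read at 595 nm, blank-subtracted, corrected for compound background using 20 µM compound solutions in water, and multiplied by a calibration factor of 5 to give OD. Any fold change above 1.5 became NA, and 2 biological replicates were averaged.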

Escherichia coli IAI1 [2] = experiment: as above
Procedure, shortened: as §1

[3] = tested on: Klebsiella aerogenes DSM 30053; experiment: as above
Procedure, shortened: as §1

[4] = tested on: Ruminococcus gnavus DSM 108212; experiment: as above
Procedure, shortened: as §1

[5] = tested on: Klebsiella aerogenes DSM 30053; experiment: fold change of Histamine concentration vs plate DMSO controls (fold change (ratio)); higher = more amine produced, active = hit call of the paper (significant change in both replicates, either direction)
Procedure, shortened: (§2)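 Using LC–triple-quadrupole MS with dynamic MRM, amines were quantified against external calibration curves and corrected for drift within each batch. Samples were whole anaerobic mGAM cultures of four gut strains, grown 27 h at 37 °C from OD 0.1 before 1:1 dilution, extracted with cold acetonitrile/methanol containing 0.1% formic acid and centrifuged. Compounds were present at 20 µM final (sweeteners at 50 µM final). The numbers are fold changes versus plate DMSO controls, each the mean of 2 biological replicates.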

[6] = tested on: Clostridium sporogenes DSM 1664; experiment: fold change of Tryptamine concentration vs plate DMSO controls (fold change (ratio)); higher = more amine produced, active = hit call of the paper (significant change in both replicates, either direction)
Procedure, shortened: as §2

[7] = tested on: Ruminococcus gnavus DSM 108212; experiment: as above
Procedure, shortened: as §2

Escherichia coli IAI1 [8] = experiment: fold change of Putrescine concentration vs plate DMSO controls (fold change (ratio)); higher = more amine produced, active = hit call of the paper (significant change in both replicates, either direction)
Procedure, shortened: as §2

[9] = tested on: Klebsiella aerogenes DSM 30053; experiment: as above
Procedure, shortened: as §2

Escherichia coli IAI1 [10] = experiment: fold change of Cadaverine concentration vs plate DMSO controls (fold change (ratio)); higher = more amine produced, active = hit call of the paper (significant change in both replicates, either direction)
Procedure, shortened: as §2

[11] = tested on: Klebsiella aerogenes DSM 30053; experiment: as above
Procedure, shortened: as §2

[12] = tested on: Ruminococcus gnavus DSM 108212; experiment: fold change of 2-Phenylethylamine concentration vs plate DMSO controls (fold change (ratio)); higher = more amine produced, active = hit call of the paper (significant change in both replicates, either direction)
Procedure, shortened: as §2

Row | SMILES | growth [1] | growth (Escherichia coli IAI1 [2]) | growth [3] | growth [4] | fold change of Histamine concentration [5] | fold change of Tryptamine concentration [6] | fold change of Tryptamine concentration [7] | fold change of Putrescine concentration (Escherichia coli IAI1 [8]) | fold change of Putrescine concentration [9] | fold change of Cadaverine concentration (Escherichia coli IAI1 [10]) | fold change of Cadaverine concentration [11] | fold change of 2-Phenylethylamine concentration [12]
1 | O=C(Oc1cccc2cccnc12)c1ccccc1 [Benzoxiquine] (20 µM) | 1.09 | 0.939 | 1.04 | 1.13 | 0.957 (inactive) | 1.03 (inactive) | 1.03 (inactive) | 0.984 (inactive) | 1.02 (inactive) | 0.995 (inactive) | 1.01 (inactive) | 1.07 (inactive)
2 | O=C1NCC2(CCN(CCc3ccccc3)CC2)O1 [Fenspiride hydrochloride] (20 µM) | 1.08 | 0.982 | 1.05 | 1.03 | 0.89 (inactive) | 1.02 (inactive) | 1.03 (inactive) | 0.98 (inactive) | 0.973 (inactive) | 0.994 (inactive) | 1.02 (inactive) | 0.988 (inactive)
3 | COc1ccc(C(=O)c2ccc(C)cc2)c(O)c1 [Mexenone] (20 µM) | 0.644 | 0.407 | 0.378 | 0 | 1.02 (inactive) | 1.01 (inactive) | 1.03 (inactive) | 1.06 (inactive) | 1.01 (inactive) | 1.02 (inactive) | 0.998 (inactive) | 1.04 (inactive)
4 | Nc1cc(C(Cl)=C(Cl)Cl)c(S(N)(=O)=O)cc1S(N)(=O)=O [Clorsulon] (20 µM) | 1.04 | 0.963 | 0.957 | 0.922 | 1.15 (inactive) | 0.998 (inactive) | 1.02 (inactive) | 1.02 (inactive) | 1.03 (inactive) | 0.981 (inactive) | 0.978 (inactive) | 1.01 (inactive)
5 | CC(C)COCC(CN(Cc1ccccc1)c1ccccc1)N1CCCC1 (stereo not drawn) [Bepridil hydrochloride] (20 µM) | 0.909 | 0.996 | 1.11 | 0.654 | 0.937 (inactive) | 0.913 (inactive) | 0.743 (active) | 1.03 (inactive) | 1.01 (inactive) | 1.01 (inactive) | 1.01 (inactive) | 0.824 (inactive)
6 | CC(C)C[C@H](NC(=O)[C@@H](O)[C@H](N)Cc1ccccc1)C(=O)O [Ubenimex] (20 µM) | 1.02 | 0.971 | 0.969 | 0.332 | 0.887 (inactive) | 1.15 (inactive) | 0.148 (active) | 1.04 (inactive) | 0.95 (inactive) | 0.936 (inactive) | 0.973 (inactive) | 0.168 (active)
7 | CC(CN(C)C)CN1c2ccccc2CCc2ccccc21 (stereo not drawn) [Trimipramine maleate salt] (20 µM) | 0.87 | 0.987 | 0.974 | 0.826 | 0.994 (inactive) | 0.985 (inactive) | 0.998 (inactive) | 0.961 (inactive) | 1.01 (inactive) | 1.04 (inactive) | 1 (inactive) | 1.02 (inactive)
8 | OCC1(O)OC[C@@H](O)[C@@H](O)[C@H]1O (stereo partly drawn) [Psicose] (50 µM) | 1.08 | 1.01 | 1.03 | 1.03 | 1.03 (inactive) | 0.991 (inactive) | 0.992 (inactive) | 1.04 (inactive) | 1.04 (inactive) | 0.967 (inactive) | 1.01 (inactive) | 0.942 (inactive)
9 | C[C@H](N)[C@H](O)c1cccc(O)c1 [Metaraminol bitartrate] (20 µM) | 1.04 | 0.987 | 1.09 | 0.95 | 1.04 (inactive) | 1.05 (inactive) | 1.08 (inactive) | 1.02 (inactive) | 1.02 (inactive) | 0.982 (inactive) | 0.998 (inactive) | 1.12 (inactive)
10 | CC(C)(C#N)c1cc(Cn2cncn2)cc(C(C)(C)C#N)c1 [Anastrozole] (20 µM) | 0.911 | 1.16 | 1.01 | 1.02 | 1.02 (inactive) | 1.11 (inactive) | 1.09 (inactive) | 1.06 (inactive) | 0.954 (inactive) | 1.01 (inactive) | 0.994 (inactive) | 1.1 (inactive)
11 | CCCCC(O)c1ccccc1 (stereo not drawn) [Fenipentol] (20 µM) | 0.995 | 1.05 | 1.03 | 0.948 | 0.969 (inactive) | 0.989 (inactive) | 1.01 (inactive) | 1.01 (inactive) | 0.987 (inactive) | 1.03 (inactive) | 1.01 (inactive) | 1.04 (inactive)
12 | CCOC(=O)c1ccc(OC(=O)CCCCCNC(=N)N)cc1 [Gabexate mesilate] (20 µM) | 1.07 | 1 | 0.974 | 1.02 | 0.978 (inactive) | 0.953 (inactive) | 0.865 (inactive) | 1.01 (inactive) | 1.07 (inactive) | 0.998 (inactive) | 1.04 (inactive) | 0.776 (inactive)
13 | C[C@@H](CN1CC(=O)NC(=O)C1)N1CC(=O)NC(=O)C1 [Dexrazoxane hydrochloride] (20 µM) | 1.26 | 1.01 | 1.05 | 0.949 | 1.01 (inactive) | 0.997 (inactive) | 1.03 (inactive) | 0.979 (inactive) | 1.02 (inactive) | 0.988 (inactive) | 1.01 (inactive) | 1.02 (inactive)
14 | CN1CCN2c3ncccc3Cc3ccccc3C2C1 (stereo not drawn) [Mirtazapine] (20 µM) | 1.09 | 1.01 | 1 | 1.11 | 0.963 (inactive) | 1.12 (inactive) | 1.06 (inactive) | 0.964 (inactive) | 0.983 (inactive) | 0.984 (inactive) | 1.02 (inactive) | 1.04 (inactive)
15 | CN(C)CCCC1(c2ccc(F)cc2)OCc2cc(C#N)ccc21 (stereo not drawn) [Citalopram hydrobromide] (20 µM) | 0.923 | 0.992 | 0.994 | 1.08 | 0.919 (inactive) | 0.955 (inactive) | 0.845 (inactive) | 0.927 (inactive) | 1 (inactive) | 0.991 (inactive) | 1.01 (inactive) | 0.788 (inactive)
16 | O=C1c2cccc(O)c2C(=O)c2c(O)cccc21 [Danthron] (20 µM) | 0.931 | 1.21 | 1.01 | 0.841 | 0.93 (inactive) | 1.02 (inactive) | 1 (inactive) | 1.24 (inactive) | 0.975 (inactive) | 1 (inactive) | 1.01 (inactive) | 0.965 (inactive)
17 | Cc1cccc(C)c1OCC(=O)N[C@@H](Cc1ccccc1)[C@@H](O)C[C@H](Cc1ccccc1)NC(=O)[C@H](C(C)C)N1CCCNC1=O [Lopinavir] (20 µM) | 1.12 | 1.01 | 1.19 | 1.31 | 0.963 (inactive) | 0.892 (inactive) | 0.986 (inactive) | 0.989 (inactive) | 1.04 (inactive) | 1.02 (inactive) | 1.02 (inactive) | 0.997 (inactive)
18 | O=C(NC1CCN(CCCCC2(C(=O)NCC(F)(F)F)c3ccccc3-c3ccccc32)CC1)c1ccccc1-c1ccc(C(F)(F)F)cc1 [Lomitapide] (20 µM) | 1.1 | 1 | 1.06 | 1.07 | 0.938 (inactive) | 1.01 (inactive) | 0.709 (active) | 1.02 (inactive) | 1.01 (inactive) | 1.04 (inactive) | 1.01 (inactive) | 0.847 (inactive)
19 | CCC(Cc1c(I)cc(I)c(N)c1I)C(=O)O (stereo not drawn) [Iopanoic acid] (20 µM) | 0.989 | 1.13 | 1 | 1.05 | 0.999 (inactive) | 0.978 (inactive) | 0.879 (inactive) | 1.1 (inactive) | 0.994 (inactive) | 1.04 (inactive) | 0.985 (inactive) | 0.969 (inactive)
20 | CCN(CC)CCCC(C)Nc1c2ccc(Cl)cc2nc2ccc(OC)cc12 (stereo not drawn) [Quinacrine dihydrochloride hydrate] (20 µM) | 1.09 | 1.03 | 0.892 | 1.36 | 1.03 (inactive) | 1.1 (inactive) | 1.07 (inactive) | 1.03 (inactive) | 0.928 (inactive) | 0.982 (inactive) | 0.996 (inactive) | 1.08 (inactive)
21 | CC(C)(CO)[C@@H](O)C(=O)NCCC(=O)NCCSSCCNC(=O)CCNC(=O)[C@H](O)C(C)(C)CO [D-Pantethine] (20 µM) | 1.09 | 0.976 | 1.02 | 0.955 | 0.976 (inactive) | 1.03 (inactive) | 0.986 (inactive) | 1 (inactive) | 1.03 (inactive) | 1.03 (inactive) | 1 (inactive) | 1.02 (inactive)
22 | COc1ncnc(NS(=O)(=O)c2ccc(N)cc2)c1OC [Sulfadoxine] (20 µM) | 1 | 1.01 | 1.04 | 1.19 | 1.02 (inactive) | 0.997 (inactive) | 0.985 (inactive) | 1.01 (inactive) | 0.997 (inactive) | 1 (inactive) | 1.01 (inactive) | 0.968 (inactive)
23 | CCN1CCN(C(=O)N[C@@H](C(=O)N[C@@H]2C(=O)N3[C@@H]2SC(C)(C)[C@@H]3C(=O)O)c2ccccc2)C(=O)C1=O [Piperacillin sodium salt] (20 µM) | 0 | 0.563 | 1.07 | 0 | 0.706 (inactive) | 0.0439 (active) | 0.0274 (active) | 1.17 (inactive) | 1.06 (inactive) | 1.84 (active) | 1.03 (inactive) | 0.0313 (active)
24 | Nc1ccc(C(=O)O)c(O)c1 [Aminosalicylic acid] (20 µM) | 1.11 | 1.02 | 1.02 | 0.97 | 1.06 (inactive) | 1 (inactive) | 0.999 (inactive) | 1.01 (inactive) | 1.01 (inactive) | 1.02 (inactive) | 0.98 (inactive) | 0.981 (inactive)
